# High-throughput results (PubChem)
# The list is not random: actives were taken first. Their share in the collection is about 3.5%.
# Autofluor counter = compound fluorescence in toxin protease inhibitor counterscreen; compound autofluorescence counterscreen, microsphere flow cytometry; active compounds read high; fluorescence intensity (no concentration beside the values); hit rate 3.1% among 360,000; AID 624483; in the data active = fluorescence intensity above about 16000
# Anthrax LF prot = blocks Bacillus anthracis lethal factor protease | hit rate 0.12% among 360,000 | inhibition, % at 10 µM | multiplex microsphere protease cleavage assay, LF | P15917; note: plate controls were buffer without enzyme for full effect and enzyme alone for no effect
# Target sequence (P15917 whole entry, looked up): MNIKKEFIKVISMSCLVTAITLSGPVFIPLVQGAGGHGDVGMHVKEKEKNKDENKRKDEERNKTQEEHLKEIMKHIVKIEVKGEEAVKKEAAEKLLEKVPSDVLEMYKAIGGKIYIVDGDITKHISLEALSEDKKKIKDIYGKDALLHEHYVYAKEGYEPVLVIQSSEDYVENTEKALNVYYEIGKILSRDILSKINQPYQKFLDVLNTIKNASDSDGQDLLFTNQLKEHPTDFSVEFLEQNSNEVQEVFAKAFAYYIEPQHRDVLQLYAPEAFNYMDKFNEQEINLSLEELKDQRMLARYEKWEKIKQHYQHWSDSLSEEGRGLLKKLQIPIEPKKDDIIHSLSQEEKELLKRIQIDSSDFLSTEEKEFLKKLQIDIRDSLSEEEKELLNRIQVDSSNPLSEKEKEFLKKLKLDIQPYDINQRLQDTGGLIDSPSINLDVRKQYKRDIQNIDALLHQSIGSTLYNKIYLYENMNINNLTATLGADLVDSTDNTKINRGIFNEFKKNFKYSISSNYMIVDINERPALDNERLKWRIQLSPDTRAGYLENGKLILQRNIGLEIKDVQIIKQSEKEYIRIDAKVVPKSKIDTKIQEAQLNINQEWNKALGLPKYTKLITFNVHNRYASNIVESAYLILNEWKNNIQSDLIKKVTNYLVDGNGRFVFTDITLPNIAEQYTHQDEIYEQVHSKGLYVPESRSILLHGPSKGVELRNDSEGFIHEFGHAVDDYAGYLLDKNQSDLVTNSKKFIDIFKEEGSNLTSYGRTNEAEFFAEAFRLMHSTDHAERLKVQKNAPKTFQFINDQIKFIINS
# BoNT-A LC inh2 = inhibitors of Botulinum neurotoxin A light chain protease | multiplex microsphere protease substrate cleavage, flow cytometry | hit rate 0.17% among 360,000 | inhibition, % at 10 µM; note: plate controls were buffer without enzyme for full effect and enzyme alone for no effect
# BoNT-F LC inh = inhibitors of Botulinum neurotoxin F light chain protease; Multiplex microsphere protease cleavage assay, flow cytometry; hit rate 0.22% among 360,000; AID 588497; inhibition, % at 10 µM; in the data active = inhibition above about 35%, passing the limit was not always enough; note: plate controls were buffer without enzyme for full effect and enzyme alone for no effect
# BoNTA LC inh 2 = BoNT/A light chain protease inhibition | shares compounds with BoNT-A LC inh2 | multiplex microsphere protease cleavage assay, flow cytometry | inhibition, % at 10 µM | hit rate 10% among 150; in the data active = inhibition above about 24%
# Anthrax LF CP2 = Bacillus anthracis lethal factor protease inhibition; shares compounds with BoNT-A LC inh2; inhibition, % at 10 µM; hit rate 7% among 150; multiplex microsphere protease cleavage assay; in the data active = inhibition above about 25%
# BoNTF LC inh 2 = blocks botulinum neurotoxin F light chain protease; inhibition, % at 10 µM; multiplex microsphere protease cleavage assay, flow cytometry; hit rate 7% among 150; shares compounds with BoNT-A LC inh2; in the data active = inhibition above about 25%
# * = called active by the depositor; ? = inconclusive; . = not tested or not shown. Cut-off read from the data, not from the text of the source, unless noted: active = inhibition above about 30%; inconclusive = no clear call, values can overlap the other calls; inactive = below that.
SMILES,Autofluor counter,Anthrax LF prot,BoNT-A LC inh2,BoNT-F LC inh,BoNTA LC inh 2,Anthrax LF CP2,BoNTF LC inh 2
Cc1nc2ccccc2c(=O)n1/N=C/c1ccccc1OC(F)F,3362,-13,-3,-2,.,.,.
COc1ccc(C(=O)Nc2ccc(N3CCOCC3)cc2)cc1S(=O)(=O)N1CCOCC1,?,8,3,3,.,.,.
CCC(C(=O)N1CCN(Cc2ccc3c(c2)OCO3)CC1)n1nnc2ccccc2c1=O (stereo not drawn),3996,-7,0,2,.,.,.
COc1ccc(S(=O)(=O)NCc2ccc3c(c2)cc(C)n3C)cc1,1230,-94,79*,-108,24*,14,-15
Cn1ccc2c(-c3ccc(C(N)=O)cc3)cc3c(c21)C1CCC3C1 (stereo not drawn),6175,6,0,-5,1,2,4
CCOC(=O)CN1C(=O)N(CC(=O)OCC)C(c2ccccc2)(c2ccccc2)C1=O,3140,7,-4,?,.,.,.
COc1ccc(Cc2c(-c3ccc(OC)c(OC)c3)nc3cc(C)c(Br)c(C)n23)c(C)c1,4775,-21,0,-7,2,-1,4
O=C(CCOc1ccc(F)cc1)Nc1nccs1,3893,21,0,?,.,.,.
CC1CCN(c2ccc3c(c2)S(=O)(=O)c2cccc(C(=O)NC[C@@H]4CCCO4)c2C3=O)CC1,3805,4,2,-6,2,1,5
Cc1ccc(-c2ccccc2NC(=O)CS(=O)CC(=O)Nc2ccc(C)c(Cl)c2)o1 (stereo not drawn),5567,0,3,7,.,.,.
Cn1ccc2c(-c3ccc(F)cc3)cc3c(c21)C1CCC3C1 (stereo not drawn),5633,5,6,-12,4,1,-2
CC(C)Nc1nc(NC(C)C)nc(N(C)N)n1,4230,-4,-3,-13,.,.,.
O=Cc1c[nH]c2ccc(C(=O)c3ccccc3)cc12,3501,-8,-3,-8,.,.,.
O=C(COC(=O)c1cncc(Br)c1)NC12CC3CC(CC(C3)C1)C2,4039,58*,72*,8,29*,30*,3
CCCCN(C(=O)c1c(C)noc1C)c1c(N)n(CCC)c(=O)[nH]c1=O,4020,-1,0,6,.,.,.
Cc1cc2cc(CNC(=O)c3ccc(C)c([N+](=O)[O-])c3)ccc2[nH]1,3000,-69,65*,-89,4,3,8
C=CCSc1ncccc1C(=O)NCCc1ccccc1,3101,-8,-2,-10,.,.,.
Cc1ccc(Cn2cccc(-c3nc4ccccc4s3)c2=O)cc1,4380,-3,3,4,.,.,.
c1ccc2c(Cn3nnc4ccccc43)cccc2c1,8209,-1,-1,-12,.,.,.
Nc1nc(-c2ccccc2)nc2sc3c(c12)CCCC3,2136,-1,0,-7,.,.,.
COc1ccc(Cc2c(-c3ccc(OC)c(OC)c3)nc3c(C)cc(Br)cn23)c(C)c1,7593,20,32*,-3,11,8,-2
CCN(CC)S(=O)(=O)c1cccc(NC(=O)COC(=O)c2cncc(Br)c2)c1,4126,39*,23,10,16,18,14
CC1CCN(c2ccc3c(c2)S(=O)(=O)c2cccc(C(=O)NC4CC4)c2C3=O)CC1,3947,-2,1,1,5,6,13
C=CCSc1nnc(-c2cccc3ccccc23)o1,2777,0,0,10,.,.,.
COc1ccc(C(=O)O)cc1S(=O)(=O)Nc1ccc(Oc2ccccc2)cc1,5310,0,0,0,.,.,.
COc1cc(OC)cc(C(=O)Nc2ccc(C(=O)NCC3CCCO3)cc2)c1 (stereo not drawn),3652,4,-2,?,.,.,.
COc1ccccc1N1CCN(c2ccc3c(c2)S(=O)(=O)c2cccc(C(=O)NCc4cccc(F)c4)c2C3=O)CC1,3870,-10,0,-3,2,-2,-4
Cn1ccc2c(-c3ccc(CO)cc3)cc3c(c21)C1CCC3C1 (stereo not drawn),5459,7,5,-14,4,2,7
Cn1ccc2c(-c3ccc4c(c3)OCCO4)cc3c(c21)C1CCC3C1 (stereo not drawn),3482,-14,11,-30,5,-5,-24
